Experimental data as given in the supplement of paper PMC8728848.
Only a selection was taken, and the strongest signals are over-represented in it overall.

Assays:
Test in all cases: glycan array binding signal (z-score within array); higher = stronger binding
Conditions in all cases: glycan notation: IUPAC condensed, linker removed
[1] = target: Fuc(a1-2)Gal(b1-3)[Fuc(a1-4)]GlcNAc(b1-2)Man(a1-3)[Fuc(a1-2)Gal(b1-3)[Fuc(a1-4)]GlcNAc(b1-2)Man(a1-3)]Man(b1-4)GlcNAc(b1-4)GlcNAc
Outline: (§1)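 Negative Z-scores can be read as non-binding. The Z-score is calculated within each array and then averaged across arrays of one protein sequence at different concentrations or buffers and across linkers. Arrays, 3228 in all, were curated from the Consortium for Functional Glycomics database and kept only where the protein sequence was available.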

[2] = target: Fuc(a1-2)Gal(b1-4)Fuc(a1-3)]GlcNAc(b1-2)Man(a1-3)[Fuc(a1-2)Gal(b1-4)[Fuc(a1-3)]GlcNAc(b1-2)Man(a1-6)]Man(b1-4)GlcNAc(b1-4)GlcNAc
Outline: as §1

Fuc(a1-2)Gal(b1-4)GlcNAc = target: Fuc(a1-2)Gal(b1-4)GlcNAc
Outline: as §1

[3] = target: Fuc(a1-2)Gal(b1-4)[Fuc(a1-3)]GlcNAc(b1-2)[Fuc(a1-2)Gal(b1-4)[Fuc(a1-3)]GlcNAc(b1-4)]Man(a1-3)[Fuc(a1-2)Gal(b1-4)[Fuc(a1-3)]GlcNAc(b1-2)Man(a1-6)]Man(b1-4)GlcNAc(b1-4)GlcNAc
Outline: as §1

[4] = target: Fuc(a1-2)Gal(b1-4)[Fuc(a1-3)]GlcNAc(b1-3)Gal(b1-4)[Fuc(a1-3)]GlcNAc(b1-3)Gal(b1-4)[Fuc(a1-3)]GlcNAc
Outline: as §1

[5] = target: Fuc(a1-2)Gal6S(b1-4)Glc6S
Outline: as §1

[6] = target: Fuc(a1-2)[GalNAc(a1-3)]Gal
Outline: as §1

[7] = target: Fuc(a1-2)[GalNAc(a1-3)]Gal(b1-3)GalNAc(a1-3)[Fuc(a1-2)]Gal(b1-4)GlcNAc
Outline: as §1

[8] = target: Gal(a1-3)Gal(b1-4)GlcNAc(b1-2)Man
Outline: as §1

[9] = target: Gal(a1-3)Gal(b1-4)[Fuc(a1-3)]GlcNAc(b1-2)Man(a1-3)[Gal(a1-3)Gal(b1-4)[Fuc(a1-3)]GlcNAc(b1-2)Man(a1-6)]Man(b1-4)GlcNAc(b1-4)GlcNAc
Outline: as §1

Gal(a1-4)Gal(b1-4)Glc = target: Gal(a1-4)Gal(b1-4)Glc
Outline: as §1

[10] = target: Gal(b1-3)GlcNAc(a1-6)Gal(b1-4)GlcNAc
Outline: as §1

[11] = target: Gal(b1-3)GlcNAc(b1-3)Gal(b1-4)GlcNAc(b1-2)Man(a1-3)[Gal(b1-3)GlcNAc(b1-3)Gal(b1-4)GlcNAc(b1-2)Man(a1-6)]Man(b1-4)GlcNAc(b1-4)GlcNAc
Outline: as §1

[12] = target: Gal(b1-4)GlcNAc(b1-2)Man(a1-6)[Man(a1-3)]Man(b1-4)GlcNAc(b1-4)GlcNAc
Outline: as §1

[13] = target: Gal(b1-4)GlcNAc(b1-3)Gal(b1-4)GlcNAc(b1-2)Man(a1-3)[Gal(b1-4)GlcNAc(b1-3)Gal(b1-4)GlcNAc(b1-2)Man(a1-6)]Man(b1-4)GlcNAc(b1-4)GlcNAc
Outline: as §1

[14] = target: Gal(b1-4)GlcNAc(b1-3)Gal(b1-4)GlcNAc(b1-2)[Gal(b1-4)GlcNAc(b1-3)Gal(b1-4)GlcNAc(b1-6)]Man(a1-6)[Gal(b1-4)GlcNAc(b1-3)Gal(b1-4)GlcNAc(b1-2)Man(a1-3)]Man(b1-4)GlcNAc(b1-4)GlcNAc
Outline: as §1

[15] = target: Gal(b1-4)GlcNAc(b1-3)Gal(b1-4)GlcNAc(b1-2)[Gal(b1-4)GlcNAc(b1-3)Gal(b1-4)GlcNAc(b1-6)]Man(a1-6)[Gal(b1-4)GlcNAc(b1-3)Gal(b1-4)GlcNAc(b1-2)Man(a1-3)]Man(b1-4)GlcNAc(b1-4)[Fuc(a1-6)]GlcNAc
Outline: as §1

[16] = target: Gal(b1-4)GlcNAc(b1-3)Gal(b1-4)GlcNAc(b1-3)Gal(b1-4)GlcNAc
Outline: as §1

[17] = target: Gal(b1-4)GlcNAc(b1-3)Gal(b1-4)GlcNAc(b1-3)Gal(b1-4)GlcNAc(b1-2)Man(a1-3)[Gal(b1-4)GlcNAc(b1-3)Gal(b1-4)GlcNAc(b1-3)Gal(b1-4)GlcNAc(b1-2)Man(a1-6)]Man(b1-4)GlcNAc(b1-4)GlcNAc
Outline: as §1

[18] = target: Gal(b1-4)GlcNAc(b1-3)Gal(b1-4)GlcNAc(b1-3)Gal(b1-4)GlcNAc(b1-3)Gal(b1-4)GlcNAc(b1-3)Gal(b1-4)GlcNAc(b1-2)Man(a1-3)[Gal(b1-4)GlcNAc(b1-3)Gal(b1-4)GlcNAc(b1-3)Gal(b1-4)GlcNAc(b1-3)Gal(b1-4)GlcNAc(b1-3)Gal(b1-4)GlcNAc(b1-2)Man(a1-6)]Man(b1-4)GlcNAc(b1-4)[Fuc(a1-6)]GlcNAc
Outline: as §1

[19] = target: Gal(b1-4)GlcNAc(b1-3)Gal(b1-4)GlcNAc(b1-3)GalNAc
Outline: as §1

[20] = target: Gal(b1-4)GlcNAc(b1-3)[Fuc(a1-3)GlcNAc(b1-6)]Gal(b1-4)Glc
Outline: as §1

Gal(b1-6)Gal = target: Gal(b1-6)Gal
Outline: as §1

[21] = target: Gal3S(b1-4)[Fuc(a1-3)]Glc6S
Outline: as §1

Gal6S(b1-3)GlcNAc = target: Gal6S(b1-3)GlcNAc
Outline: as §1

B1: Erv46-EDTA (Saccharomyces cerevisiae), P39727 (protein)
chain: MKFLVNVALVFMVVYISYIYAAAPEHHHHHHDYDIPTTENLYFQGAMDSVVTRPQLVVDRDRHAKLELNMDVTFPSMPCDLVNLDIMDDSGEMQLDILDAGFTMSRLNSEGRPVGDATELHVGGNGDGTAPVNNDPNYCGPCYGAKDQSQNENLAQEEKVCCQDCDAVRSAYLEAGWAFFDGKNIEQCEREGYVSKINEHLNEGCRIKGSAQINRIQGNLHFAPGKPYQNAYGHFHDTSLYDKTSNLNFNHIINHLSFGKPIQSHSKLLGNDKRHGGAVVATSPLDGRQVFPDRNTHFHQFSYFAKIVPTRYEYLDNVVIETAQFSATFHSRPLAGGRDKDHPNTLHVRGGIPGMFVFFEMSPLKVINKEQ
- glycan array binding signal (z-score) [1]: 0.467
- glycan array binding signal (z-score) [2]: 3.11
- glycan array binding signal (z-score) (Fuc(a1-2)Gal(b1-4)GlcNAc): -0.508
- glycan array binding signal (z-score) [3]: 2.34
- glycan array binding signal (z-score) [4]: -0.775
- glycan array binding signal (z-score) [5]: 0.075
- glycan array binding signal (z-score) [6]: -0.619
- glycan array binding signal (z-score) [7]: -0.454
- glycan array binding signal (z-score) [8]: 0.805
- glycan array binding signal (z-score) [9]: 2.74
- glycan array binding signal (z-score) (Gal(a1-4)Gal(b1-4)Glc): 0.54
- glycan array binding signal (z-score) [10]: -0.279
- glycan array binding signal (z-score) [11]: 0.126
- glycan array binding signal (z-score) [12]: -0.001
- glycan array binding signal (z-score) [13]: 4.93
- glycan array binding signal (z-score) [14]: 2.71
- glycan array binding signal (z-score) [15]: 2.65
- glycan array binding signal (z-score) [16]: 0.66
- glycan array binding signal (z-score) [17]: 3.36
- glycan array binding signal (z-score) [18]: 1.81
- glycan array binding signal (z-score) [19]: 2.4
- glycan array binding signal (z-score) [20]: -0.11
- glycan array binding signal (z-score) (Gal(b1-6)Gal): -0.241
- glycan array binding signal (z-score) [21]: 0.233
- glycan array binding signal (z-score) (Gal6S(b1-3)GlcNAc): -0.805
